# PubChem BioAssay AID1159580 (chemical genetic matrix, 2015)
# Screen size: about 5,500 compounds; about 2,000 (36%) were called active. Not shown: some 18% with an inconclusive outcome. The list shows a part of the results. Unmarked numbers belong to inactive results. No stated cut-off is given here; in the data, active means normalized growth mostly below about 0.91 (no sharp cut-off); inconclusive means no clear call, values can overlap the other calls; inactive means mostly above about 0.92.
# Assay: chemical genetic growth profiling, strain panel (AID 1159580);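 further: tested at 20 µM; growth read once vehicle control cultures reached saturation at 30 °C; 1 = growth at the plate median or of vehicle wells; lower values mean less growth of the strain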
# Details: growth OD
smiles,measurement,setting,value
COc1c(N2CCNC(C)C2)c(F)cc2c(=O)c(C(=O)O)cn(C3CC3)c12 (configuration not stated),normalized growth,"S. cerevisiae deletion strains, locus YJR075W, strain HOC1, active compounds read low",0.989
same,normalized growth,"S. cerevisiae deletion strains, locus YKL009W, strain mrt4, active compounds read low",1.02
same,normalized growth,"S. cerevisiae deletion strains, locus YKL068W, active compounds read low",0.997
same,normalized growth,"S. cerevisiae deletion strains, locus YKL085W, strain MDH1 (second series), active compounds read low",0.995
same,normalized growth,"S. cerevisiae deletion strains, locus YKL085W, strain MDH1, active compounds read low",0.995
same,normalized growth,"S. cerevisiae deletion strains, locus YKL160W, strain elf1, active compounds read low",0.975
same,normalized growth,"S. cerevisiae deletion strains, locus YKL190W, strain CNB1, active compounds read low",1.01
same,normalized growth,"S. cerevisiae deletion strains, locus YKR001C, strain vps1, active compounds read low",0.996
same,normalized growth,"S. cerevisiae deletion strains, locus YKR026C, strain gcn3, active compounds read low",0.987
same,normalized growth,"S. cerevisiae deletion strains, locus YKR091W, strain srl3, active compounds read low",0.98
same,normalized growth,"S. cerevisiae deletion strains, locus YLL001W, strain dnm1, active compounds read low",0.998
same,normalized growth,"S. cerevisiae deletion strains, locus YLL026W, active compounds read low",0.985
same,normalized growth,"S. cerevisiae deletion strains, locus YLL041C, strain sdh2, active compounds read low",0.988
same,normalized growth,"S. cerevisiae deletion strains, locus YLR027C, strain aat2, active compounds read low",0.99
same,normalized growth,"S. cerevisiae deletion strains, locus YLR039C, strain RIC1, active compounds read low",0.837
same,normalized growth,"S. cerevisiae deletion strains, locus YLR058C, strain SHM2, active compounds read low",1
same,normalized growth,"S. cerevisiae deletion strains, locus YLR102C, strain apc9, active compounds read low",0.988
same,normalized growth,"S. cerevisiae deletion strains, locus YLR113W, strain HOG1, active compounds read low",1.03
same,normalized growth,"S. cerevisiae deletion strains, locus YLR221C, strain rsa3, active compounds read low",0.975
same,normalized growth,"S. cerevisiae deletion strains, locus YLR258W, strain gsy2, active compounds read low",0.987
same,normalized growth,"S. cerevisiae deletion strains, locus YLR262C, strain YPT6 (second series), active compounds read low",0.915
same,normalized growth,"S. cerevisiae deletion strains, locus YLR262C, strain YPT6, active compounds read low",0.846
same,normalized growth,"S. cerevisiae deletion strains, locus YLR268W, strain sec22, active compounds read low",0.988
same,normalized growth,"S. cerevisiae deletion strains, locus YLR320W, strain mms22, active compounds read low",0.75 (active)
same,normalized growth,"S. cerevisiae deletion strains, locus YLR330W, strain CHS5, active compounds read low",1.01
same,normalized growth,"S. cerevisiae deletion strains, locus YLR342W, strain FKS1 (second series), active compounds read low",0.881
same,normalized growth,"S. cerevisiae deletion strains, locus YLR342W, strain FKS1, active compounds read low",0.972
same,normalized growth,"S. cerevisiae deletion strains, locus YLR357W, strain rsc2, active compounds read low",0.934
same,normalized growth,"S. cerevisiae deletion strains, locus YLR370C, strain arc18, active compounds read low",0.978
same,normalized growth,"S. cerevisiae deletion strains, locus YLR371W, strain rom2, active compounds read low",0.989
same,normalized growth,"S. cerevisiae deletion strains, locus YLR384C, strain iki3, active compounds read low",0.995
same,normalized growth,"S. cerevisiae deletion strains, locus YLR418C, strain cdc73, active compounds read low",0.973
same,normalized growth,"S. cerevisiae deletion strains, locus YML016C, strain PPZ1, active compounds read low",1.01
same,normalized growth,"S. cerevisiae deletion strains, locus YML032C, strain rad52, active compounds read low",0.492 (active)
same,normalized growth,"S. cerevisiae deletion strains, locus YML120C, strain ndi1, active compounds read low",0.984
same,normalized growth,"S. cerevisiae deletion strains, locus YML124C, strain tub3, active compounds read low",0.985
same,normalized growth,"S. cerevisiae deletion strains, locus YMR058W, strain fet3, active compounds read low",0.992
same,normalized growth,"S. cerevisiae deletion strains, locus YMR078C, strain ctf18, active compounds read low",0.974
same,normalized growth,"S. cerevisiae deletion strains, locus YMR125W, strain sto1, active compounds read low",0.928
same,normalized growth,"S. cerevisiae deletion strains, locus YMR129W, active compounds read low",0.974
same,normalized growth,"S. cerevisiae deletion strains, locus YMR205C, strain PFK2, active compounds read low",0.996
same,normalized growth,"S. cerevisiae deletion strains, locus YMR223W, strain ubp8, active compounds read low",0.999
same,normalized growth,"S. cerevisiae deletion strains, locus YMR231W, strain pep5, active compounds read low",0.993
same,normalized growth,"S. cerevisiae deletion strains, locus YMR263W, strain SAP30, active compounds read low",1.01
same,normalized growth,"S. cerevisiae deletion strains, locus YMR307W, strain GAS1, active compounds read low",0.845
same,normalized growth,"S. cerevisiae deletion strains, locus YNL067W, strain RPL9B, active compounds read low",1
same,normalized growth,"S. cerevisiae deletion strains, locus YNL071W, strain lat1, active compounds read low",0.985
same,normalized growth,"S. cerevisiae deletion strains, locus YNL128W, strain TEP1, active compounds read low",1.03
same,normalized growth,"S. cerevisiae deletion strains, locus YNL153C, strain GIM3, active compounds read low",1.01
same,normalized growth,"S. cerevisiae deletion strains, locus YNL183C, strain NPR1, active compounds read low",0.983
same,normalized growth,"S. cerevisiae deletion strains, locus YNL209W, strain ssb2, active compounds read low",0.986
same,normalized growth,"S. cerevisiae deletion strains, locus YNL233W, strain BNI4, active compounds read low",1.01
same,normalized growth,"S. cerevisiae deletion strains, locus YNL248C, strain rpa49, active compounds read low",0.917
same,normalized growth,"S. cerevisiae deletion strains, locus YNL250W, strain rad50, active compounds read low",0.868 (active)
same,normalized growth,"S. cerevisiae deletion strains, locus YNL271C, strain bni1, active compounds read low",1
same,normalized growth,"S. cerevisiae deletion strains, locus YNL298W, strain CLA4, active compounds read low",1.02
same,normalized growth,"S. cerevisiae deletion strains, locus YNL307C, strain MCK1, active compounds read low",1
same,normalized growth,"S. cerevisiae deletion strains, locus YNL322C, strain KRE1 (second series), active compounds read low",0.967
same,normalized growth,"S. cerevisiae deletion strains, locus YNL322C, strain KRE1, active compounds read low",1.01
same,normalized growth,"S. cerevisiae deletion strains, locus YNR049C, strain mso1, active compounds read low",0.963
same,normalized growth,"S. cerevisiae deletion strains, locus YNR052C, strain pop2, active compounds read low",1
same,normalized growth,"S. cerevisiae deletion strains, locus YOL006C, strain TOP1, active compounds read low",0.936
same,normalized growth,"S. cerevisiae deletion strains, locus YOL012C, strain htz1",0.555
same,normalized growth,"S. cerevisiae deletion strains, locus YOL147C, strain pex11, active compounds read low",1
same,normalized growth,"S. cerevisiae deletion strains, locus YOR001W, strain rrp6, active compounds read low",0.986
same,normalized growth,"S. cerevisiae deletion strains, locus YOR061W, strain CKA2, active compounds read low",1.01
same,normalized growth,"S. cerevisiae deletion strains, locus YOR069W, strain VPS5, active compounds read low",1.01
same,normalized growth,"S. cerevisiae deletion strains, locus YOR070C, strain gyp1, active compounds read low",0.994
same,normalized growth,"S. cerevisiae deletion strains, locus YOR080W, strain dia2, active compounds read low",0.97
same,normalized growth,"S. cerevisiae deletion strains, locus YOR083W, strain WHI5, active compounds read low",1
same,normalized growth,"S. cerevisiae deletion strains, locus YOR106W, strain vam3, active compounds read low",0.994
same,normalized growth,"S. cerevisiae deletion strains, locus YOR136W, strain idh2, active compounds read low",1
same,normalized growth,"S. cerevisiae deletion strains, locus YOR144C, strain elg1, active compounds read low",0.998
same,normalized growth,"S. cerevisiae deletion strains, locus YOR184W, strain ser1, active compounds read low",0.99
same,normalized growth,"S. cerevisiae deletion strains, locus YOR231W, strain MKK1, active compounds read low",1.01
same,normalized growth,"S. cerevisiae deletion strains, locus YOR265W, strain rbl2, active compounds read low",0.984
same,normalized growth,"S. cerevisiae deletion strains, locus YOR270C, strain vph1, active compounds read low",0.896
same,normalized growth,"S. cerevisiae deletion strains, locus YOR290C, strain snf2, active compounds read low",0.951
same,normalized growth,"S. cerevisiae deletion strains, locus YOR316C, strain cot1, active compounds read low",0.995
same,normalized growth,"S. cerevisiae deletion strains, locus YPL051W, strain arl3, active compounds read low",0.975
same,normalized growth,"S. cerevisiae deletion strains, locus YPL055C, strain LGE1, active compounds read low",0.992
same,normalized growth,"S. cerevisiae deletion strains, locus YPL078C, strain atp4, active compounds read low",0.99
same,normalized growth,"S. cerevisiae deletion strains, locus YPL106C, strain sse1, active compounds read low",0.946
same,normalized growth,"S. cerevisiae deletion strains, locus YPL240C, strain hsp82, active compounds read low",0.986
same,normalized growth,"S. cerevisiae deletion strains, locus YPL241C, strain CIN2, active compounds read low",1.01
same,normalized growth,"S. cerevisiae deletion strains, locus YPL256C, strain CLN2, active compounds read low",0.956
same,normalized growth,"S. cerevisiae deletion strains, locus YPR119W, strain clb2, active compounds read low",0.997
same,normalized growth,"S. cerevisiae deletion strains, locus YPR141C, strain kar3, active compounds read low",1
same,normalized growth,"S. cerevisiae deletion strains, locus YPR163C, strain tif3, active compounds read low",1
same,normalized growth,"S. cerevisiae deletion strains, locus YPR167C, strain met16, active compounds read low",0.996
same,normalized growth,"S. cerevisiae deletion strains, strain wtn01, active compounds read low",0.996
same,normalized growth,"S. cerevisiae strains, strain wild type, active compounds read low",1.01
